This passage reports binding signal results from PMC7862700, “An all-to-all approach to the identification of sequence-specific readers for epigenetic DNA modifications on cytosine”.

Assay in all cases: DAPPL (digital affinity profiling via proximity ligation, sequencing); 10 mM Tris-HCl pH 7.5, 50 mM NaCl, 1 mM DTT, 4% glycerol, room temperature, 30 min; GST-TFs on glutathione beads, 16-mer random dsDNA library, 0.1% formaldehyde crosslink after washing; high values mean tight binding
Conditions in all cases: protein: recombinant; tags: N-terminal GST; dsDNA, one strand shown

For experiment [1], the target named is T1, FLI1 (Homo sapiens, UniProt Q01543 1-452).
T1 sequence: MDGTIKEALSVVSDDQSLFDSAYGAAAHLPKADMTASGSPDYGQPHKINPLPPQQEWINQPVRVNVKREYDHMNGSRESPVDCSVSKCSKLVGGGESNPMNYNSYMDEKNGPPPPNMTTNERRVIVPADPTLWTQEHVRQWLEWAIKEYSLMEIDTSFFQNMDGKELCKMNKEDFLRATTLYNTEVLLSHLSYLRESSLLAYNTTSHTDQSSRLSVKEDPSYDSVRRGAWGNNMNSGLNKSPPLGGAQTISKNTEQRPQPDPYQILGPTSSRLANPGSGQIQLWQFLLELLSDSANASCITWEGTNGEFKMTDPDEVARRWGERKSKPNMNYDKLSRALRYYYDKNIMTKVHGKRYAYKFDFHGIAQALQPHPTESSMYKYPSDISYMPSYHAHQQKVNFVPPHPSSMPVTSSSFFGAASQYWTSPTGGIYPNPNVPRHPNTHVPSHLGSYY
In a few lines:
(§1)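 Binding signal is given per hexamer as its read frequency for a factor divided by its frequency in the tag-only sample. GST-fused human transcription factors were expressed in yeast, captured on glutathione beads, barcoded with DNA and pooled with that sample, then incubated with 200 nmole of a 16-mer random double-stranded DNA library in Tris/NaCl/DTT/glycerol buffer for 30 min at room temperature. The pools were then washed, crosslinked, proximity-ligated, amplified by PCR and sequenced on an Illumina NextSeq500.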

Experiment [2] has as its target T2, ELK1 (Homo sapiens, UniProt P19419 1-428).
T2 sequence: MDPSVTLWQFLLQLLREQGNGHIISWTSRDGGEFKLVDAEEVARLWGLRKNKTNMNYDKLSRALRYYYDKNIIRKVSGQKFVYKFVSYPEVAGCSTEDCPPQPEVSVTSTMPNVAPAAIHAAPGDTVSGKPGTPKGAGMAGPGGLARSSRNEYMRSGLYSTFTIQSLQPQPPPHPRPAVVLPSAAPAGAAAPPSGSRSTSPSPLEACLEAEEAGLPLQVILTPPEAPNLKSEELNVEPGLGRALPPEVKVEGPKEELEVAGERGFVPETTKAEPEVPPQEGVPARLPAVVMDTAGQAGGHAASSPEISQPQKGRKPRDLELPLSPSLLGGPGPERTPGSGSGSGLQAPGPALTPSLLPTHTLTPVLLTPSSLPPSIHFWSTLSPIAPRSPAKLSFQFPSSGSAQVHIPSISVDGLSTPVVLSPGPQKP
In a few lines:
as §1

Experiment [3] concerns the target T3, GABPA (Homo sapiens, UniProt Q06546 1-454).
T3 sequence: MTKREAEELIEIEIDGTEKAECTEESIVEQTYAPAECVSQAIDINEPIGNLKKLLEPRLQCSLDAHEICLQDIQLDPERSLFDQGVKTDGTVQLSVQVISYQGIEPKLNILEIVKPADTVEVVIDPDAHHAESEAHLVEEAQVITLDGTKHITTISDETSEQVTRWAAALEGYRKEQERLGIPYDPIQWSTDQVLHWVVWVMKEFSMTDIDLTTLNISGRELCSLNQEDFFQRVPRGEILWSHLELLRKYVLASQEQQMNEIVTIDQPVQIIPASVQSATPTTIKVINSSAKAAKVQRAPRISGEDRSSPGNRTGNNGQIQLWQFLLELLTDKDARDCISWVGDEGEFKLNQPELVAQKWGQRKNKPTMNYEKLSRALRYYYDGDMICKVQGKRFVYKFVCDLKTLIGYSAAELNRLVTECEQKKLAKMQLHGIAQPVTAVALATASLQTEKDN
In a few lines:
as §1

The target of experiment [4] is T4, ERG (Homo sapiens, UniProt P11308 1-479).
T4 sequence: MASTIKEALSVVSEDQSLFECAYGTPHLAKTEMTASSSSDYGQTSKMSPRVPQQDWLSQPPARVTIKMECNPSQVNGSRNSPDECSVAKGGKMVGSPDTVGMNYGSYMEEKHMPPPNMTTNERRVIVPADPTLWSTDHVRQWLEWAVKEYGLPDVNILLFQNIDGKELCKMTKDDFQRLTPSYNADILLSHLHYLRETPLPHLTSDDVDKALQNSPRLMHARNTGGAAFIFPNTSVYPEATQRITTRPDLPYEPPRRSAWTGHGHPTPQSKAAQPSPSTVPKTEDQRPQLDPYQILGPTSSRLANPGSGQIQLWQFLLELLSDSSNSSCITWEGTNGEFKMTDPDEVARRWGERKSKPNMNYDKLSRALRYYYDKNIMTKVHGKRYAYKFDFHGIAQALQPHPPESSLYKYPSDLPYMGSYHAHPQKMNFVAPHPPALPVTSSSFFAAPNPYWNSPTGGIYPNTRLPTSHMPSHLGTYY
A digest of the protocol: as §1

For experiment [5], the target named is ELF1 (Homo sapiens, UniProt P32519 1-619). In a few lines:
as §1

For experiment [6], the target named is T5, EHF (Homo sapiens, UniProt Q9NZC4 1-300).
T5 sequence: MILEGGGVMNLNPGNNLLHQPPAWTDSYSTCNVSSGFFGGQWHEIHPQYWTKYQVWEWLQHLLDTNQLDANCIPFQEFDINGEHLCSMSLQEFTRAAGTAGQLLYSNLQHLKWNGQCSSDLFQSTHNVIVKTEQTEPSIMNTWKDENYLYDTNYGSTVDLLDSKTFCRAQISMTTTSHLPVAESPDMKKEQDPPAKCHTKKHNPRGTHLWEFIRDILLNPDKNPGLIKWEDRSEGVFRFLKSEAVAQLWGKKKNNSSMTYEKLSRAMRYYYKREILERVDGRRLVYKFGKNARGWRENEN
In a few lines:
as §1

The target of experiment [7] is SPI1 (Homo sapiens, UniProt P17947 1-270). A digest of the protocol: as §1
The target of experiment [8] is SPIB (Homo sapiens, UniProt Q01892 1-262). A digest of the protocol: as §1
Sequence of SPIB (Q01892 whole entry): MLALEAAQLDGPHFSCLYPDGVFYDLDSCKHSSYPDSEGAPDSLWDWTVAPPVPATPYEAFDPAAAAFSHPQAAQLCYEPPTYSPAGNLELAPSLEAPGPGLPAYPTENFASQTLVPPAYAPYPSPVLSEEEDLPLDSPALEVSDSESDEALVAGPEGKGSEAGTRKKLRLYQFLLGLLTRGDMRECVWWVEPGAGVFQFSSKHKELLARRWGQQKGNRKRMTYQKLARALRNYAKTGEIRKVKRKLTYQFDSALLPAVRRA
Experiment [9] deals with T6, ELK3 (Homo sapiens, UniProt P41970 1-407).
T6 sequence: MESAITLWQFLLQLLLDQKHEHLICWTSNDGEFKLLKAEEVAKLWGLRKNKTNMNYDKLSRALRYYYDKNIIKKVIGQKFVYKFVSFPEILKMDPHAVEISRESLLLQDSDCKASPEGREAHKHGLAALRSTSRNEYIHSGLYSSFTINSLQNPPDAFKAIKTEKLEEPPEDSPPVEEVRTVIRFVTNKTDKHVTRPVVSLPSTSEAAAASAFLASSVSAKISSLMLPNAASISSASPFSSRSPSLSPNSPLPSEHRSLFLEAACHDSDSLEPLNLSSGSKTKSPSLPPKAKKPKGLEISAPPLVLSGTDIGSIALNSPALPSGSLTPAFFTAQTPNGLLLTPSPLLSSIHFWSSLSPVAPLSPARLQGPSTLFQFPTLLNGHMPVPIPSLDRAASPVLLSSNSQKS
A digest of the protocol:
as §1

Sequence of ELF1 (P32519 whole entry): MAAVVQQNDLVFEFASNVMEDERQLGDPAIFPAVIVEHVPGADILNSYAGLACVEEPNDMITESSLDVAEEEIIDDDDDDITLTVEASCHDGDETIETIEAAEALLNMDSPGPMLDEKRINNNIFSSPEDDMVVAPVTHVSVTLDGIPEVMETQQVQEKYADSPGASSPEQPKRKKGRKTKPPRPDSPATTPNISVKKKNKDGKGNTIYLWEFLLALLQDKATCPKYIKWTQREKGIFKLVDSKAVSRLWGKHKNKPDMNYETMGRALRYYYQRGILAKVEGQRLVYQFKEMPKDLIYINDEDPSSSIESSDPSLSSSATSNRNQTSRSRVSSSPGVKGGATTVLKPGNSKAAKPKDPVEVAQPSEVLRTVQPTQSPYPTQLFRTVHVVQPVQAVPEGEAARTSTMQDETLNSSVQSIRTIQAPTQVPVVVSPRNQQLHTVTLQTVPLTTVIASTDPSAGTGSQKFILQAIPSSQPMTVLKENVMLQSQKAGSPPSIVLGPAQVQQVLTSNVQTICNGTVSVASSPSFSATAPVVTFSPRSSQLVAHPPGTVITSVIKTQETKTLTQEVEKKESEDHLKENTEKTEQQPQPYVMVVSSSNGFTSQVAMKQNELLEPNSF

TTCTTC: the binding signal was 1.92 fold enrichment (6-mer frequency, TF over GST control) in experiment [1]; 1.87 fold enrichment (6-mer frequency, TF over GST control) in [2]; 1.79 fold enrichment (6-mer frequency, TF over GST control) in [3]; 1.87 fold enrichment (6-mer frequency, TF over GST control) in experiment [4]; 1.85 fold enrichment (6-mer frequency, TF over GST control) in [5]; 1.75 fold enrichment (6-mer frequency, TF over GST control) in experiment [6]. In addition, the binding signal was 1.8 fold enrichment (6-mer frequency, TF over GST control) in experiment [7]; 1.9 fold enrichment (6-mer frequency, TF over GST control) in experiment [8]; 2.25 fold enrichment (6-mer frequency, TF over GST control) in experiment [9].

TTCACT: the binding signal in experiment [1] is 1.22 fold enrichment (6-mer frequency, TF over GST control); in experiment [2] it was 1.32 fold enrichment (6-mer frequency, TF over GST control); in experiment [3] it was 1.33 fold enrichment (6-mer frequency, TF over GST control); in experiment [4], 1.36 fold enrichment (6-mer frequency, TF over GST control); in [5] it was 1.43 fold enrichment (6-mer frequency, TF over GST control); in experiment [6], 1.32 fold enrichment (6-mer frequency, TF over GST control). Also, the binding signal was 1.33 fold enrichment (6-mer frequency, TF over GST control) in experiment [7]; 1.24 fold enrichment (6-mer frequency, TF over GST control) in experiment [8]; 1.37 fold enrichment (6-mer frequency, TF over GST control) in [9].

Consider GTTATT, for which the binding signal in experiment [1] was 1.16 fold enrichment (6-mer frequency, TF over GST control); in [2] it was 1.23 fold enrichment (6-mer frequency, TF over GST control); in experiment [3], 1.17 fold enrichment (6-mer frequency, TF over GST control); in [4], 1.15 fold enrichment (6-mer frequency, TF over GST control); in experiment [5], 1.05 fold enrichment (6-mer frequency, TF over GST control); in experiment [6], 1.08 fold enrichment (6-mer frequency, TF over GST control). Further, the binding signal in [7] is 1.28 fold enrichment (6-mer frequency, TF over GST control); in experiment [8], 1.09 fold enrichment (6-mer frequency, TF over GST control); in [9] it was 1.23 fold enrichment (6-mer frequency, TF over GST control).

Regarding TTTTGG, the binding signal in experiment [1] was 1.35 fold enrichment (6-mer frequency, TF over GST control); in experiment [2], 1.42 fold enrichment (6-mer frequency, TF over GST control); in experiment [3] it was 1.47 fold enrichment (6-mer frequency, TF over GST control); in experiment [4], 1.26 fold enrichment (6-mer frequency, TF over GST control); in experiment [5], 1.36 fold enrichment (6-mer frequency, TF over GST control); in [6], 1.37 fold enrichment (6-mer frequency, TF over GST control). Further, the binding signal was 1.5 fold enrichment (6-mer frequency, TF over GST control) in experiment [7]; 1.63 fold enrichment (6-mer frequency, TF over GST control) in experiment [8]; 1.31 fold enrichment (6-mer frequency, TF over GST control) in [9].

Consider TATCAT, for which the binding signal was 1.25 fold enrichment (6-mer frequency, TF over GST control) in experiment [1]; 1.18 fold enrichment (6-mer frequency, TF over GST control) in experiment [2]; 1.3 fold enrichment (6-mer frequency, TF over GST control) in [3]; 1.13 fold enrichment (6-mer frequency, TF over GST control) in experiment [4]; 1.15 fold enrichment (6-mer frequency, TF over GST control) in experiment [5]; 1.21 fold enrichment (6-mer frequency, TF over GST control) in experiment [6]. Besides, the binding signal in [7] is 1.13 fold enrichment (6-mer frequency, TF over GST control); in experiment [8] it was 1.11 fold enrichment (6-mer frequency, TF over GST control); in experiment [9], 1.17 fold enrichment (6-mer frequency, TF over GST control).

Consider ACGATT, for which the binding signal is 1.44 fold enrichment (6-mer frequency, TF over GST control) in [1]; 1.31 fold enrichment (6-mer frequency, TF over GST control) in experiment [2]; 1.29 fold enrichment (6-mer frequency, TF over GST control) in [3]; 1.34 fold enrichment (6-mer frequency, TF over GST control) in [4]; 1.32 fold enrichment (6-mer frequency, TF over GST control) in experiment [5]; 1.32 fold enrichment (6-mer frequency, TF over GST control) in experiment [6]. In addition, the binding signal in [7] was 1.31 fold enrichment (6-mer frequency, TF over GST control); in experiment [8] it was 1.3 fold enrichment (6-mer frequency, TF over GST control); in experiment [9], 1.38 fold enrichment (6-mer frequency, TF over GST control).

Turning to AACTTA, the binding signal was 1.28 fold enrichment (6-mer frequency, TF over GST control) in [1]; 1.24 fold enrichment (6-mer frequency, TF over GST control) in experiment [2]; 1.32 fold enrichment (6-mer frequency, TF over GST control) in experiment [3]; 1.18 fold enrichment (6-mer frequency, TF over GST control) in experiment [4]; 1.27 fold enrichment (6-mer frequency, TF over GST control) in experiment [5]; 1.34 fold enrichment (6-mer frequency, TF over GST control) in experiment [6]. Besides, the binding signal in [7] was 1.23 fold enrichment (6-mer frequency, TF over GST control); in experiment [8], 1.23 fold enrichment (6-mer frequency, TF over GST control); in [9], 1.26 fold enrichment (6-mer frequency, TF over GST control).
